# PLK1 PBD block = inhibitors of human PLK1 polo-box domain binding; P53350; Plk1 PBD binding of FITC phosphopeptide, fluorescence polarization; Potency, µM, actives largely listed as inhibitors; hit rate 2.8% among 360,000; AID 720504; further: series mostly up to about 57 µM; nearly all actives have a fitted effect of over 65% in size
# G9a block = G9a (human) methyltransferase inhibition; Q96KQ7; G9a H3K9 monomethylation, AlphaScreen, 2 h; Potency, µM (highest dose often 102 µM), usual class: inhibitors; hit rate 8.8% among 350,000; further: nearly all actives have a fitted effect of over 75% in size
#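 Using a bead-based AlphaScreen, monomethylated H3K9 product from 2 h room-temperature reactions (G9a 20 nM, peptide 500 nM, SAM 20 uM) was detected with 0.5 ug/mL rabbit anti-H3K9me1 antibody.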
# VDR inhibitor = vitamin D3 receptor (human) inhibition | VDR-SRC2-3 peptide fluorescence polarization, 2 h | P11473 | Potency, µM, usual class: inhibitors | hit rate 0.93% among 400,000
# Target sequence (P11473 whole entry, looked up): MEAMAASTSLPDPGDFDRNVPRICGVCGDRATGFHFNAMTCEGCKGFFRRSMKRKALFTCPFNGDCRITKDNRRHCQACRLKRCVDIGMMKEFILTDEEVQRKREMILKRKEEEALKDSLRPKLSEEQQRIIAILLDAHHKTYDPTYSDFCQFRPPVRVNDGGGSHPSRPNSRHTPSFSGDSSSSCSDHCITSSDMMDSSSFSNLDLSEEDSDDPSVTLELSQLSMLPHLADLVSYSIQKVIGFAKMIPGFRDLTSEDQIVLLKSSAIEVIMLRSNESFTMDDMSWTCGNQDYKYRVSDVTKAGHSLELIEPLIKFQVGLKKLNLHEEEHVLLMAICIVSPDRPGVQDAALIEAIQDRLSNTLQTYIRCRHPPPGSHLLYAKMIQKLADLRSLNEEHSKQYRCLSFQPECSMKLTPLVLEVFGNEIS
#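 Fluorescence polarization assay measuring small-molecule disruption of VDR binding to the coregulator peptide SRC2-3. Compounds were pin-transferred (23 nl) into the reagent mix and incubated 2 h at room temperature before reading.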
# HP1b chromo inh = inhibitors of HP1-beta chromodomain binding to methylated histone tails; P83916; AlphaScreen HP1-beta / biotin-H3K9me3 peptide binding; Potency, µM (series often up to 114 µM), most hits filed as inhibitors; hit rate 0.56% among 390,000; further: nearly all actives have a fitted effect of over 70% in size
#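 AlphaScreen: HP1-beta (50 nM) preformed 30 min with biotin-H3(1-18)K9me3 peptide (50 nM) in PBS pH 7.4, 0.01% Tween-20. Compound added for 30 min at RT, then streptavidin donor/nickel chelate acceptor beads (10 ug/mL) for 30 min.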
# JMJD2A Tudor inh = blocks the human JMJD2A Tudor domain. O75164. AlphaScreen JMJD2A-Tudor / H3K4me3 peptide binding. Potency, µM (top dose mostly 114 µM), usual class: inhibitors. hit rate 4.4% among 390,000. AID 504339; further: nearly all actives have a fitted effect of over 50% in size
# BAZ2B block = inhibitors of human BAZ2B bromodomain. Q9UIF8. AlphaScreen BAZ2B-H3K14Ac peptide displacement. Potency, µM (top dose mostly 114 µM), usual class: inhibitors. hit rate 4.4% among 360,000; further: nearly all actives have a fitted effect of over 60% in size
#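 AlphaScreen luminescence quantifies BAZ2B engagement of H3K14Ac peptide; the protein and biotinylated peptide are both at 50 nM final, buffer PBS pH 7.4 with 0.01% Tween-20, all steps at room temperature.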
# Numbers stand for hits; 0 = inactive; ? = inconclusive; - = no result given; [ ] = remark or other dose. This is a sample that favours compounds with a hit; in the whole collection about 11% have one here. The call rests on the fitted dose curve; in most records, active means well fitted curve in the direction sought with a large enough effect; inconclusive means small, poorly fitted or top-dose-only effect, or another doubt; inactive means no such curve, though single readings can be large; an effect the other way counts as inactive or inconclusive.
SMILES,PLK1 PBD block,G9a block,VDR inhibitor,HP1b chromo inh,JMJD2A Tudor inh,BAZ2B block
Cc1ccc(S(=O)(=O)N2CCN(c3cc4c(cc3[N+](=O)[O-])n(C)c(=O)n4C)CC2)cc1,0,?,0,0,0,?
CCOC(=O)C1=C(C)OC(=Cc2ccccc2)C1=O,0,-,-,-,-,-
CCCCOc1ccc(C(=O)Nc2nnc3n2CCS3)cc1,-,0,0,0,0,0
O=C(NCc1ccccc1)c1nc[nH]c1C(=O)NCc1ccccc1,0,50.1µM,0,0,0,?
COc1cc(N(C)C)ccc1C=c1c2ccccc2n2c1cc(-c1ccccc1)[n+]2C,?,-,79µM,?,18µM,-
COc1cccc(C(=O)NC2CC3CCCC(C2)N3CC(=O)Nc2ccccc2)c1 (stereo not drawn),0,0[12.7 µM],0,0,0,?
Cn1ncc([N+](=O)[O-])c1C(=O)Nc1ccc(-c2ccccc2)cc1,0,-,0,0,0,0
CCC(=O)Nc1cccc(NC(=O)c2cccc([N+](=O)[O-])c2)c1,0,0,0,0,0,0
CC1C/C(=C/c2ccco2)C(=O)/C(=C/c2ccco2)C1 (stereo not drawn),-,13µM,-,-,-,35µM
Cc1ccc(S(=O)(=O)Nc2ccccc2C(=O)Nc2nc(-c3ccc(F)cc3)cs2)cc1,26.7µM,0,0,0,?,0
Cn1c(/C(C#N)=C/c2cccc(O)c2)nc2ccccc21,27µM,0,79µM,?,22µM,0
C=CCOc1ccc(C2C(C(=O)c3ccco3)=C(O)C(=O)N2CCCN(CC)CC)cc1 (stereo not drawn),0,?,0,0,0,0
Cc1cccc(NS(=O)(=O)c2cc3c(cc2C)n(C)c(=O)c(=O)n3C)c1,0,0,0,0,0,0
OC(CNCc1ccccc1)Cn1ccc2ccccc21 (stereo not drawn),0,?,0,?,22.4µM,?
COc1ccc(S(=O)(=O)Nc2cc3c4c(c2)C(C)C(=O)N4CCC3)cc1OC (stereo not drawn),0,45µM,0,0,0,0
CCC(CC)c1nnc(NC(=O)CS(=O)(=O)Cc2ccccc2)s1,?,-,0,0,0,-
CC(C(=O)Nc1ccc(S(N)(=O)=O)cc1)N1CCc2ccccc21 (stereo not drawn),0,79µM,0,0,0,0
Brc1ccc(Nc2nc(-c3cccnc3)cs2)cc1,0,31.6µM,0,0,0,0
CCCN1C(=O)N(c2cccc(C)c2)C(C)(O)CC1(C)C (stereo not drawn),0,-,0,0,0,0
CCOC(=O)N1CCN(c2ccc(F)cc2[N+](=O)[O-])CC1,0,0,0,0,0,0
COc1cccc(C(=O)NC(=S)Nn2cnnc2)c1OC,24µM,14µM,0,0,0,?
COC(=O)c1cc(CN2CCN(c3ccccc3C)CC2)ccc1O,0,7.1µM,0,?,2µM,56µM
CNC(=O)c1nc[nH]c1C(=O)NC,0,?,0,0,28.2µM,?
Oc1ccc(-c2n[nH]c(=S)n2-c2ccc3c(c2)OCCO3)cc1,?,0.71µM,0,0,?,?
COc1ccc(CCNC(=O)NCCc2c[nH]c3ccccc23)cc1OC,0,0[2.33 µM],0,0,0,0
SMILES,PLK1 PBD block,G9a block,VDR inhibitor,HP1b chromo inh,JMJD2A Tudor inh,BAZ2B block
CCN1C(=O)[C@H]2[C@@H](c3ccc(Cl)cc3)N3C(=O)CN(CCOC)C(=O)[C@@]3(C)[C@H]2C1=O,0,-,0,0,0,0
CCCCn1nnc(NC(=S)NC(=O)c2ccc(-c3cccc(Cl)c3Cl)o2)n1,?,45µM,0,0,?,0
COc1ccccc1NS(=O)(=O)c1cc(NC(=O)Nc2ccccc2)ccc1N1CCCCC1,?,10µM,0,?,0,0
O=C(NC1CCCCC1)c1c2c(nc3ccccc13)CCC2,0,?,0,0,0,50µM
Cc1ccc(NC(=O)CC2SC(=O)N(c3ccccc3)C2=O)cc1 (stereo not drawn),6.7µM,?,28.2µM,0,0,0
CC(C)(C)C(=O)C[n+]1cccc(C(N)=O)c1,30µM,0,0,0,0,0
CCOc1ccc(OCC(=O)Nc2ccccc2N2CCCC2)cc1,0,50µM,0,0,?,?
COc1ccc(-c2ccc(CN3C(C)C(=O)N(Cc4cn(CCC5OCCO5)nn4)CCS3(=O)=O)cc2)cn1 (stereo not drawn),0,-,-,-,-,-

# Source: PubChem BioAssay
